# Source: publication PMC7862700, “An all-to-all approach to the identification of sequence-specific readers for epigenetic DNA modifications on cytosine”
# Legend:
# Test in all cases: DAPPL (digital affinity profiling via proximity ligation, sequencing); 10 mM Tris-HCl pH 7.5, 50 mM NaCl, 1 mM DTT, 4% glycerol, room temperature, 30 min; GST-TFs on glutathione beads, 16-mer random dsDNA library, 0.1% formaldehyde crosslink after washing; high values mean tight binding
# FLI1 = biological target: T1, FLI1 (Homo sapiens, UniProt Q01543 1-452); conditions: protein: recombinant; tags: N-terminal GST; dsDNA, one strand shown
# T1 sequence: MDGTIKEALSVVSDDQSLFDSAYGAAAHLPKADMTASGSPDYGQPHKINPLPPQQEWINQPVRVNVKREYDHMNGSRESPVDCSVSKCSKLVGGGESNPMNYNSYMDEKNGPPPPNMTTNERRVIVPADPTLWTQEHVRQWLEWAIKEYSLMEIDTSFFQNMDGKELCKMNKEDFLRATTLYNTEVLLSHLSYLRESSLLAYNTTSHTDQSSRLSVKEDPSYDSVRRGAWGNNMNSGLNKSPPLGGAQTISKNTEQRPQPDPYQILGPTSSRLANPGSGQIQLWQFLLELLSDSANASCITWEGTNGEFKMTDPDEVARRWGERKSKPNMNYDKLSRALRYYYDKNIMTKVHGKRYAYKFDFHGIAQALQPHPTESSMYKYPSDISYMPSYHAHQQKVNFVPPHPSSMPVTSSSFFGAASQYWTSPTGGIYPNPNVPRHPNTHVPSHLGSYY
# Summary of the method: (§1)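 Human transcription factors fused to GST were expressed in yeast, captured on glutathione beads, given DNA barcodes and pooled with a GST-only negative control. Pools were incubated with 200 nmole of a 16-mer random double-stranded DNA library in Tris/NaCl/DTT/glycerol buffer at room temperature for 30 min. They were then washed, crosslinked with 0.1% formaldehyde, proximity-ligated (BsaI/T4 ligase, 1 h, 37 °C), PCR-amplified and sequenced on an Illumina NextSeq500. Binding signal is each 6-mer's read frequency for a factor divided by its frequency for the GST control.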
# ELK1 = biological target: T2, ELK1 (Homo sapiens, UniProt P19419 1-428); conditions: protein: recombinant; tags: N-terminal GST; dsDNA, one strand shown
# T2 sequence: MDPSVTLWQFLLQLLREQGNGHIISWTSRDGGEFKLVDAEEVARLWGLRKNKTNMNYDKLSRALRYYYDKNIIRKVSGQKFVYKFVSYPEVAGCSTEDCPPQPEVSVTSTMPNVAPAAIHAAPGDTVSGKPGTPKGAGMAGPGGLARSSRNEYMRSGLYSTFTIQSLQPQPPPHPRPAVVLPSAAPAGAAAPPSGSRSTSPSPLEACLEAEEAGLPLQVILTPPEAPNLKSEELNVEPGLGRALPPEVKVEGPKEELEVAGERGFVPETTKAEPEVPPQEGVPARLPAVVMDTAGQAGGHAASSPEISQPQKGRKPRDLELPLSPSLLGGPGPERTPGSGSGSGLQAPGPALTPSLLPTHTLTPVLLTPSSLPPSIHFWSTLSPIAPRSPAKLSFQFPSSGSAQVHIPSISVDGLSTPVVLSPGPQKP
# Summary of the method: as §1
# GABPA = biological target: T3, GABPA (Homo sapiens, UniProt Q06546 1-454); conditions: protein: recombinant; tags: N-terminal GST; dsDNA, one strand shown
# T3 sequence: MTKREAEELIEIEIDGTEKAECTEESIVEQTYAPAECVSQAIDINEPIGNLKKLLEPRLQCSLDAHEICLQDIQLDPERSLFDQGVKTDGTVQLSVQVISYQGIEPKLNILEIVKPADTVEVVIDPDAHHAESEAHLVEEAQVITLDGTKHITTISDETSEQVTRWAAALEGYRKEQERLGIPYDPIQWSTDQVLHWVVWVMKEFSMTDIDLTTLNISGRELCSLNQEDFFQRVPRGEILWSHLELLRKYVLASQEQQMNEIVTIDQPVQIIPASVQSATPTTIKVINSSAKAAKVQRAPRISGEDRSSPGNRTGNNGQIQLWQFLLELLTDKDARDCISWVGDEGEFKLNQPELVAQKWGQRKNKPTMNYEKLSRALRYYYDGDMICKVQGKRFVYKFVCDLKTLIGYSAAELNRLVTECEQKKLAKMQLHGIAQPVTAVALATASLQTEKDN
# Summary of the method: as §1
# ERG = biological target: T4, ERG (Homo sapiens, UniProt P11308 1-479); conditions: protein: recombinant; tags: N-terminal GST; dsDNA, one strand shown
# T4 sequence: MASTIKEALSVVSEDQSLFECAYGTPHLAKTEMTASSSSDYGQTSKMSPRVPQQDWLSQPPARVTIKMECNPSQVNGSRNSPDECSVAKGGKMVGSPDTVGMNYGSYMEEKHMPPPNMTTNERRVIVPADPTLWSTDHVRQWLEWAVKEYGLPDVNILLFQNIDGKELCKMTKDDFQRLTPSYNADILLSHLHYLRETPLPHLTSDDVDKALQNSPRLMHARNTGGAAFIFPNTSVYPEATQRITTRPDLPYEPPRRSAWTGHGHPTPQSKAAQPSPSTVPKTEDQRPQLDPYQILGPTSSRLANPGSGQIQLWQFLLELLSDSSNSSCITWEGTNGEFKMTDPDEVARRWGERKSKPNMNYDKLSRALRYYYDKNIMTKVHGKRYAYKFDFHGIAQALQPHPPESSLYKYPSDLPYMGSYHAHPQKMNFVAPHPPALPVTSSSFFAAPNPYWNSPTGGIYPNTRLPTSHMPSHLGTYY
# Summary of the method: as §1
# ELF1 = ELF1 (Homo sapiens, UniProt P32519 1-619); conditions: protein: recombinant; tags: N-terminal GST; dsDNA, one strand shown
# ELF1, sequence (P32519 whole entry): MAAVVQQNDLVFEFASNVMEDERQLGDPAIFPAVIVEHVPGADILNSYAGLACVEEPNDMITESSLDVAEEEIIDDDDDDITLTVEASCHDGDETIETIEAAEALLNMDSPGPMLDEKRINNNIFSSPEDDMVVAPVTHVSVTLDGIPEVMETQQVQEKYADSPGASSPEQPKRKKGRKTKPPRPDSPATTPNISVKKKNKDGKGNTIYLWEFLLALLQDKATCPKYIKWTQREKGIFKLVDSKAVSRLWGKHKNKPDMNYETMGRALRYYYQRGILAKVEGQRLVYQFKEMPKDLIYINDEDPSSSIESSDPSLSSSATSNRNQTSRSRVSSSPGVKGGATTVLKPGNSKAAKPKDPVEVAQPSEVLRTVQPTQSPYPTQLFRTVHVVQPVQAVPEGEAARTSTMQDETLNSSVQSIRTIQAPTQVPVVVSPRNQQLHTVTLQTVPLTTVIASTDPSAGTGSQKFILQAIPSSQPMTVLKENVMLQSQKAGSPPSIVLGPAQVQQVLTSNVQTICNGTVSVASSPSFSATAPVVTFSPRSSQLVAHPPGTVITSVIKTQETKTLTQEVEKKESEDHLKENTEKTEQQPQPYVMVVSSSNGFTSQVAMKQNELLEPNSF
# Summary of the method: as §1
# EHF = biological target: T5, EHF (Homo sapiens, UniProt Q9NZC4 1-300); conditions: protein: recombinant; tags: N-terminal GST; dsDNA, one strand shown
# T5 sequence: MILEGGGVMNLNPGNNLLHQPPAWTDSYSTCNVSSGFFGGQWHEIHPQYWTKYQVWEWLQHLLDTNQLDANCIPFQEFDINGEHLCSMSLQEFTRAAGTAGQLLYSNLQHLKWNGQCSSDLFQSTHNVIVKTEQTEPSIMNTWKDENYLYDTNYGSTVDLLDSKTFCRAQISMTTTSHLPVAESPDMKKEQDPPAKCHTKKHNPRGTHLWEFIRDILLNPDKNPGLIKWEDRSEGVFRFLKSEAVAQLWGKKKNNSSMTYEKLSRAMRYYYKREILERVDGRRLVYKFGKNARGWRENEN
# Summary of the method: as §1
# SPI1 = SPI1 (Homo sapiens, UniProt P17947 1-270); conditions: protein: recombinant; tags: N-terminal GST; dsDNA, one strand shown
# Summary of the method: as §1
# SPIB = SPIB (Homo sapiens, UniProt Q01892 1-262); conditions: protein: recombinant; tags: N-terminal GST; dsDNA, one strand shown
# SPIB, sequence (Q01892 whole entry): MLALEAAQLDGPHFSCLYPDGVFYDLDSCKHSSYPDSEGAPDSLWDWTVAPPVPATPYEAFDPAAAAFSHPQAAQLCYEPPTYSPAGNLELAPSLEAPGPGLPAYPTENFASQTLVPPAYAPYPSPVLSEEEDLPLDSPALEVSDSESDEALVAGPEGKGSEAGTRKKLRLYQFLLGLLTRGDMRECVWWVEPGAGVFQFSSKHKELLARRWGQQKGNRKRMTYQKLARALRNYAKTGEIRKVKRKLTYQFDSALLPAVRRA
# Summary of the method: as §1
# ELK3 = biological target: T6, ELK3 (Homo sapiens, UniProt P41970 1-407); conditions: protein: recombinant; tags: N-terminal GST; dsDNA, one strand shown
# T6 sequence: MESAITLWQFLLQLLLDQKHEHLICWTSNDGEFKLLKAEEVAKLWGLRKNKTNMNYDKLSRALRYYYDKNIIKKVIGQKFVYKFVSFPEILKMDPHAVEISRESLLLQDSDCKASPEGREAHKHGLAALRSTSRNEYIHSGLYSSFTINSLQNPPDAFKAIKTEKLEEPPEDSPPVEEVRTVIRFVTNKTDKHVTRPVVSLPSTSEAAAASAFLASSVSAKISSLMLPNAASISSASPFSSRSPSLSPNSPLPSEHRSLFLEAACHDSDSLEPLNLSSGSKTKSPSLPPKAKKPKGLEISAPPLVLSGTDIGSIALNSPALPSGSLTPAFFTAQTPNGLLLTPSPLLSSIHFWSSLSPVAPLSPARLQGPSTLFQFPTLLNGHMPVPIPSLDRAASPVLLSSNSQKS
# Summary of the method: as §1
# FEV = biological target: T7, FEV (Homo sapiens, UniProt Q99581 1-238); conditions: protein: recombinant; tags: N-terminal GST; dsDNA, one strand shown
# T7 sequence: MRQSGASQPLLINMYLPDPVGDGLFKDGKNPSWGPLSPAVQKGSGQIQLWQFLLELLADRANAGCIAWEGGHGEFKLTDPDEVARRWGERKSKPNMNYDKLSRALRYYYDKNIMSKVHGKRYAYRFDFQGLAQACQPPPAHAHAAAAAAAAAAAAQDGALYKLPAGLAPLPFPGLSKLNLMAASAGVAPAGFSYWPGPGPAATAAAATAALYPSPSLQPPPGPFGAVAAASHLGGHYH
# Summary of the method: as §1
# ETV5 = ETV5 (Homo sapiens, UniProt P41161 1-510); conditions: protein: recombinant; tags: N-terminal GST; dsDNA, one strand shown
# ETV5, sequence (P41161 whole entry): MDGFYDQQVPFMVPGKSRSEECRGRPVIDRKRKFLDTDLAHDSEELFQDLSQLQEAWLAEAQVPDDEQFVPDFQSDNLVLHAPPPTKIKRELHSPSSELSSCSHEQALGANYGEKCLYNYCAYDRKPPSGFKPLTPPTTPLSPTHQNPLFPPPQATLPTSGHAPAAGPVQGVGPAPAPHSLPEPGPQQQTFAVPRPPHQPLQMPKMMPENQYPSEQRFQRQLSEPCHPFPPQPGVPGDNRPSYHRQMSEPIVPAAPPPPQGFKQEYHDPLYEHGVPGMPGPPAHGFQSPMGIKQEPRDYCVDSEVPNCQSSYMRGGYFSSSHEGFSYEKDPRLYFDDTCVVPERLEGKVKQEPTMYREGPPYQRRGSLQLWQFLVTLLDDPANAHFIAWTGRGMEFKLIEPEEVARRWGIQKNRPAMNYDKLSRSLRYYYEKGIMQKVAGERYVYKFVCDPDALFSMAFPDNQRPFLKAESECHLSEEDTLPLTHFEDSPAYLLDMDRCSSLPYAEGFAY
# Summary of the method: as §1
# HSF1 = HSF1 (Homo sapiens, UniProt Q00613 1-529); conditions: protein: recombinant; tags: N-terminal GST; chain copies: 3; dsDNA, one strand shown
# HSF1, sequence (Q00613 whole entry): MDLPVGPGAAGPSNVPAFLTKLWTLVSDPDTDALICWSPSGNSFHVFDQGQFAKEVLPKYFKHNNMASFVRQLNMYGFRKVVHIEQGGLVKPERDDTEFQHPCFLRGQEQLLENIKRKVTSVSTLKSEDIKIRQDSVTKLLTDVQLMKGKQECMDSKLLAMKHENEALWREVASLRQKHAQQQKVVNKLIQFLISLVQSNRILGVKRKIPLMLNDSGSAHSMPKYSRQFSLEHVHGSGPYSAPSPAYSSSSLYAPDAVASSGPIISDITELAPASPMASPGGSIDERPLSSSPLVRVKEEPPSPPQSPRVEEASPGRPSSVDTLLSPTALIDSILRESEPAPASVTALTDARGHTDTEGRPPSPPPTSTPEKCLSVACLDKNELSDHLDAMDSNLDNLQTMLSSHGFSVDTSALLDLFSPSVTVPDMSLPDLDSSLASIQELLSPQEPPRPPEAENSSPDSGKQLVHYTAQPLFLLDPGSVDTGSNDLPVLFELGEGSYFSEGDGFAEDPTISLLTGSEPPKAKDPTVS
# Summary of the method: as §1
# SPIC = biological target: T8, SPIC (Homo sapiens, UniProt Q8N5J4 1-248); conditions: protein: recombinant; tags: N-terminal GST; dsDNA, one strand shown
# T8 sequence: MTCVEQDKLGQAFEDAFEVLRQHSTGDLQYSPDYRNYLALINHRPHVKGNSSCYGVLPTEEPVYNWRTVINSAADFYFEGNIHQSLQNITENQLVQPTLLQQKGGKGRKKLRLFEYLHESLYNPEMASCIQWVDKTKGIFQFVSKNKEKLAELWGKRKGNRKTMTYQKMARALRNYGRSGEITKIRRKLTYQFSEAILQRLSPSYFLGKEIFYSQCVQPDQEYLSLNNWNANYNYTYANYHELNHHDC
# Summary of the method: as §1
# ELF4 = ELF4 (Homo sapiens, UniProt Q99607 1-663); conditions: protein: recombinant; tags: N-terminal GST; dsDNA, one strand shown
# ELF4, sequence (Q99607 whole entry): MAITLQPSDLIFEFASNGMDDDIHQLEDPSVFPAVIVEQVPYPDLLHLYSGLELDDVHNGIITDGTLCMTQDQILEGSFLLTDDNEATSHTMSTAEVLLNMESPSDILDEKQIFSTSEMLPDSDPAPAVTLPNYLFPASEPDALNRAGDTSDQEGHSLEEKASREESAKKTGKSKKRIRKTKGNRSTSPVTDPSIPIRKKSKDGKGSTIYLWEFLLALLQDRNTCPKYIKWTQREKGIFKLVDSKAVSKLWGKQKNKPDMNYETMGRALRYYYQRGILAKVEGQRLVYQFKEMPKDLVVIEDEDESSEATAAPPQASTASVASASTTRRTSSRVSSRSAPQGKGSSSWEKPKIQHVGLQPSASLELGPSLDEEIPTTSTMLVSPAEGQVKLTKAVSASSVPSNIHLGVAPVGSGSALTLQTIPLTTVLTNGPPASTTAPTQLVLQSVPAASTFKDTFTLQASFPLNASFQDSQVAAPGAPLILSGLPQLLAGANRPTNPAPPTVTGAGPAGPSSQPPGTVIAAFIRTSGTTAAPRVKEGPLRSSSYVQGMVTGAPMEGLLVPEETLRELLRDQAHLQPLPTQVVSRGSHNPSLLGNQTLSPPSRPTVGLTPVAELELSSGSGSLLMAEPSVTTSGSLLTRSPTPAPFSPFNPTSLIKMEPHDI
# Summary of the method: as §1
# ELK4 = biological target: T9, ELK4 (Homo sapiens, UniProt P28324-2 1-405); conditions: protein: recombinant; tags: N-terminal GST; dsDNA, one strand shown
# T9 sequence: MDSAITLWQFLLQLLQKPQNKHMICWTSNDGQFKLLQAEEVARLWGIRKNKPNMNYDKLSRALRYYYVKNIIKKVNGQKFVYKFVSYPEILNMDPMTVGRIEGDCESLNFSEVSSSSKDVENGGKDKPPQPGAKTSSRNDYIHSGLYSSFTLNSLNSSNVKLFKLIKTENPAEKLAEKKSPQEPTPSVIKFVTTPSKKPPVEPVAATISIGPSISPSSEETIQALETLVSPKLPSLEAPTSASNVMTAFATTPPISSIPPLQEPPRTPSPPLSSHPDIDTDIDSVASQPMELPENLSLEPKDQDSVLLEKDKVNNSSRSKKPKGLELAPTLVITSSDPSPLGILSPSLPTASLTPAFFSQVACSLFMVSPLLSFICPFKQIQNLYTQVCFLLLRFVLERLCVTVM
# Summary of the method: as §1
# ETV2 = biological target: T10, ETV2 (Homo sapiens, UniProt O00321 1-342); conditions: protein: recombinant; tags: N-terminal GST; dsDNA, one strand shown
# T10 sequence: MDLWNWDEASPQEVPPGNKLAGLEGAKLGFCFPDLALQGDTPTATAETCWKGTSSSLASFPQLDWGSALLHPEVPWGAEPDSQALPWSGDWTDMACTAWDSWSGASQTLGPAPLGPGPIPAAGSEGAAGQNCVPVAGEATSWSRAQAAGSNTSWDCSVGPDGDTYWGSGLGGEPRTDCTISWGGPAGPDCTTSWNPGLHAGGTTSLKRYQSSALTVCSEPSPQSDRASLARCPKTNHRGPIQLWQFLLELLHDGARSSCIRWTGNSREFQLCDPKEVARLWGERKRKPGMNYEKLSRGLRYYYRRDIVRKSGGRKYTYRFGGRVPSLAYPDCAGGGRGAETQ
# Summary of the method: as §1
# ELF3 = biological target: T11, ELF3 (Homo sapiens, UniProt P78545 1-371); conditions: protein: recombinant; tags: N-terminal GST; dsDNA, one strand shown
# T11 sequence: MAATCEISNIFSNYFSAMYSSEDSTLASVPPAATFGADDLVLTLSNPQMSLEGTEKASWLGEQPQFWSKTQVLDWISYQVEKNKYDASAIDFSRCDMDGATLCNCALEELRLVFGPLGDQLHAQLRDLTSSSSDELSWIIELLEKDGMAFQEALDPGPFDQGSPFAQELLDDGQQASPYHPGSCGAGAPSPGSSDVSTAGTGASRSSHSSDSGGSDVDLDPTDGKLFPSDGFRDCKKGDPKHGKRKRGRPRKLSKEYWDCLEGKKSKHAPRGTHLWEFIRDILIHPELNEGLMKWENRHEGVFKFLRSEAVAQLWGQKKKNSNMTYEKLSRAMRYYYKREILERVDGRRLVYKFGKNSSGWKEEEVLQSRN
# Summary of the method: as §1
# CRX = CRX (Homo sapiens, UniProt O43186 1-299); conditions: protein: recombinant; tags: N-terminal GST; dsDNA, one strand shown
# CRX, sequence (O43186 whole entry): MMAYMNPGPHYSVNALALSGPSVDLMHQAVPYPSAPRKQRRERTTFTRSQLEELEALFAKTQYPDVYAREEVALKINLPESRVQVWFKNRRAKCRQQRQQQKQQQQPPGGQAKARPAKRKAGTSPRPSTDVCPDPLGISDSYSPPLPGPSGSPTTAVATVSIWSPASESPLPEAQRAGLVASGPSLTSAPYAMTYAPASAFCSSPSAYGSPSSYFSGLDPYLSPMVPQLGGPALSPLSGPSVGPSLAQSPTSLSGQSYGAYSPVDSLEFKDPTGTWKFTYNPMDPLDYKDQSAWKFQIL
# Summary of the method: as §1
# ETV1 = ETV1 (Homo sapiens, UniProt P50549 1-477); conditions: protein: recombinant; tags: N-terminal GST; dsDNA, one strand shown
# ETV1, sequence (P50549 whole entry): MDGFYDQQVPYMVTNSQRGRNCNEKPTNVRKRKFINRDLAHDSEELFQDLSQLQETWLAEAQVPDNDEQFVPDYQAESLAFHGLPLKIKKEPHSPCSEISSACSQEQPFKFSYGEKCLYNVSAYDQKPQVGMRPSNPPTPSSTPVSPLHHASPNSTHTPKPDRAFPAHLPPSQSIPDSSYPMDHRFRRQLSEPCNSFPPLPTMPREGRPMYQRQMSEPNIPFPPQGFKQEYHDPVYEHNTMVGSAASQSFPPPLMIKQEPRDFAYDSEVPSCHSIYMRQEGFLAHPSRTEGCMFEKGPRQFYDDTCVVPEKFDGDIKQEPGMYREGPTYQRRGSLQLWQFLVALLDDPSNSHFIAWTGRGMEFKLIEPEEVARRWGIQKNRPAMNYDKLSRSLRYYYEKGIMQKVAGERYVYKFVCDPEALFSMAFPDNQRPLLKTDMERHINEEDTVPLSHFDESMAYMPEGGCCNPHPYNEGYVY
# Summary of the method: as §1
sequence,measurement,setting,value
TATATC,binding signal,FLI1,"1.6 fold enrichment (6-mer frequency, TF over GST control)"
same,binding signal,ELK1,"1.62 fold enrichment (6-mer frequency, TF over GST control)"
same,binding signal,GABPA,"1.55 fold enrichment (6-mer frequency, TF over GST control)"
same,binding signal,ERG,"1.48 fold enrichment (6-mer frequency, TF over GST control)"
same,binding signal,ELF1,"1.58 fold enrichment (6-mer frequency, TF over GST control)"
same,binding signal,EHF,"1.59 fold enrichment (6-mer frequency, TF over GST control)"
same,binding signal,SPI1,"1.54 fold enrichment (6-mer frequency, TF over GST control)"
same,binding signal,SPIB,"1.67 fold enrichment (6-mer frequency, TF over GST control)"
same,binding signal,ELK3,"1.42 fold enrichment (6-mer frequency, TF over GST control)"
same,binding signal,FEV,"1.58 fold enrichment (6-mer frequency, TF over GST control)"
same,binding signal,ETV5,"1.6 fold enrichment (6-mer frequency, TF over GST control)"
same,binding signal,HSF1,"1.33 fold enrichment (6-mer frequency, TF over GST control)"
same,binding signal,SPIC,"1.67 fold enrichment (6-mer frequency, TF over GST control)"
same,binding signal,ELF4,"1.58 fold enrichment (6-mer frequency, TF over GST control)"
same,binding signal,ELK4,"1.53 fold enrichment (6-mer frequency, TF over GST control)"
same,binding signal,ETV2,"1.54 fold enrichment (6-mer frequency, TF over GST control)"
same,binding signal,ELF3,"1.36 fold enrichment (6-mer frequency, TF over GST control)"
same,binding signal,CRX,"1.67 fold enrichment (6-mer frequency, TF over GST control)"
same,binding signal,ETV1,"1.54 fold enrichment (6-mer frequency, TF over GST control)"
